# Reference: PubChem BioAssay AID624351 (Southern Research Specialized Biocontainment Screening …, 2012)
# Hit rate of the full screen: of about 2,400 compounds, about 1,400 (58%) were called active.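 Rule for the calls: active = inhibition of 30% or more at any tested dose; inconclusive = primary hits over the limit that were never retested; inactive = the rest.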 The set was probably picked from earlier hits. This is one part of the list.
# Test: coupled detection enzyme interference, dose response, artefact control for MgcRacGAP inhibitor project, biochemical, coupled enzyme counter-screen (AID 624351);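 note: signal is the ADP detection kit reading of free GDP without any GAP enzyme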;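 for inhibition: 0% = median positive control wells and 100% = median negative control wells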
# Details: ADP Hunter coupled enzyme counter-screen, fluorescence, no MgcRacGAP; series mostly up to 80 µM; inhibition: at the top concentration
Compound,IC50,inhibition
COc1cc(/C=N/Nc2nc(C)cc(C)n2)ccc1O,60.7 µM (active),–
COc1ccc(Br)cc1CN1CCN(C(=O)c2ccc(F)cc2)CC1,–,20.3% (inactive)
CN(C)c1ccc(N=c2sc3ccccc3n2C)cc1,26.7 µM (active),–
CC1CC(C)CN(C2CCN(Cc3cccnc3)CC2)C1 (stereo unspecified),–,29.8% (inactive)
Cc1cc(C)c(S(=O)(=O)Nc2ccc(N(C)C)cc2)c(C)c1-n1cnnn1,44.4 µM (active),–
Nc1ccc(-c2nc3ccc(N)cc3s2)cc1,75.8 µM (active),–
NSc1nc(N)c2nc(-c3ccccc3)c(-c3ccccc3)nc2n1,–,5.16% (inactive)
CCN(CC)c1ccc(C(=C2C=CC(=[N+](CC)CC)C=C2)c2ccc(N(CC)CC)cc2)cc1,45.3 µM (active),–
CCCCOc1ccc(NC(=O)CN2CCN(CC)CC2)cc1,–,29.1% (inactive)
CCn1c(/C=C/c2ccc(O)cc2)nc2ccccc2c1=O,44.8 µM (active),–
CCN1CCN(CC(=O)Nc2nc3ccccc3s2)CC1,–,28.9% (inactive)
COc1ccc(Nc2ccccc2)c(C)c1,37.4 µM (active),–
COc1cc(/C=C2\SC(N3CCC(C)CC3)=NC2=O)ccc1O,19.1 µM (active),–
CCN1CCN(CCCOc2ccc(Cl)cc2Br)CC1,–,27.8% (inactive)
COc1ccc2c(c1)-c1c(ssc1=S)C(C)(C)N2,33.6 µM (active),–
CCC(CC)NCc1ccc2c(c1)c1ccccc1n2CC,–,16% (inactive)
O=C(O)c1ccccc1C(=O)Nc1ccc(Nc2ccccc2)cc1,62.4 µM (active),–
CCOC(=O)COc1ccc2c(c1)C(=O)CC1(CCCCC1)O2,–,4.34% (inactive)
CCOCCCNCC(=O)NCC1CCCCC1,–,19.1% (inactive)
CN1CCN(/N=C/c2nc(-c3ccc(Cl)cc3)n3ccccc23)CC1,41.9 µM (active),–
O=C(O)c1ccc(-c2ccc(/C=c3/sc4nc5ccccc5n4c3=O)o2)cc1Cl,–,7.6% (inactive)
Oc1ccc(-c2csc(Nc3ncccn3)n2)cc1,21.3 µM (active),–

Compound,IC50,inhibition
CN1CCN(C=NC2=NN(c3cccc(C(F)(F)F)c3)CC2)CC1,34.1 µM (active),–
CC(C)=NNc1cc([N+](=O)[O-])cc2c1C(=O)N(C)S2=O (stereo unspecified),–,2.89% (inactive)
CN(C)S(=O)(=O)c1cccc(NC(=O)CNCC2CCCCC2)c1,–,15% (inactive)
O=C(O)CCCN1C(=O)/C(=C\c2ccco2)SC1=S,–,-23.9% (inactive)
O=C1NC(=S)S/C1=C\C=C\c1ccc([N+](=O)[O-])o1,–,6.48% (inactive)
Cc1ccc(N2C(S)=C(C#N)C(=O)NC2c2ccco2)cc1 (stereo unspecified),–,7.63% (inactive)
CCOC(=O)c1sc(/N=C/c2ccc(O)cc2O)cc1C,24.7 µM (active),–
COc1ccc(NC(=S)Nc2cccc3ccccc23)cc1OC,–,27.8% (inactive)
CN(C)C(=S)N=c1ssc(=S)n1Cc1cccnc1,–,7.07% (inactive)
COc1cc(/C=C2\C(=O)N(CCC#N)N=C2C)ccc1OCC(=O)Nc1ccccc1,–,-5.99% (inactive)
O=C(N/N=C/c1ccc(N2CCOCC2)s1)c1ccc(O)cc1,25.2 µM (active),–
COc1ccccc1-n1c(=O)c2c3c(sc2n2c(=S)[nH]nc12)CCC3,44.9 µM (active),–
O=C(N/C(=C\c1ccc(O)cc1)C(=O)N1CCCCC1)c1ccccc1,54.1 µM (active),–
Cc1ccc(S(=O)(=O)N2CCOCC2)cc1NC(=O)CNCc1cccnc1,–,19.8% (inactive)
O=C1NC(=S)NC1=Cc1ccc(O)cc1,10.2 µM (active),–
O=C(CSc1nnnn1-c1ccc(F)cc1)c1ccc(O)c(O)c1,77.2 µM (active),–
COc1cccc(CN2CCN(Cc3cc(OC)c(OC)cc3[N+](=O)[O-])CC2)c1,–,28.8% (inactive)
O=C(C1=C(O)C(=O)N(c2nc3ccc(Cl)cc3s2)C1c1ccco1)c1ccco1 (stereo unspecified),–,4.28% (inactive)
CCOc1cc(-c2cc(-c3ccccc3)nc(N)c2C#N)ccc1O,–,17.7% (inactive)
CCOc1cccc(CNc2ccc(O)cc2)c1OCc1ccc(Cl)cc1Cl,–,-24.7% (inactive)
COc1cc(C)c(N)cc1C(C)C,34.2 µM (active),–
CCOc1ccc(CNC2CCCc3ccccc32)cc1 (stereo unspecified),–,16.4% (inactive)

Compound,IC50,inhibition
COCCNCC(=O)Nc1ccc(C)c(S(=O)(=O)N2CCCCC2)c1,–,17.4% (inactive)
COc1ccc2nc(/N=C(\N)NC(=O)N3c4ccccc4Sc4ccccc43)nc(C)c2c1,–,-3.01% (inactive)
c1ccc(-c2ccccc2OCCN2CCOCC2)cc1,–,21.1% (inactive)
CC1=NN(C(N)=S)C(=O)C1N=Nc1ccc(O)cc1 (stereo unspecified),19.5 µM (active),–
CC1NC(C)c2c(ccc3ccccc23)O1 (stereo unspecified),–,20.8% (inactive)
CCOC(=O)c1[nH]c2ccccc2c1NC(=S)Nc1ccccc1C,45.3 µM (active),–
O=c1nc2s/c(=C\c3ccc(-c4ccccc4[N+](=O)[O-])o3)c(=O)n2nc1-c1ccccc1,–,-3.71% (inactive)
COc1cc(N)c2ncccc2c1OC,63.8 µM (active),–
COc1ccc(-c2cnnc(N/N=C/c3ccc(O)c(O)c3)n2)cc1,73.9 µM (active),–
CNC(=S)N/N=C/c1ccc(N2CCOCC2)s1,–,-3.84% (inactive)
COc1cc(CN2CCC(C(=O)NC3CCCC3)CC2)cc(Br)c1O,–,7.21% (inactive)
CCOc1ccc(N(CCCCO)C(=S)NC(=O)c2ccc(C)c(Br)c2)cc1,–,27.4% (inactive)
Cc1ccc(NC(=O)CNCCCN2CCOCC2)cc1S(=O)(=O)N1CCCCC1,–,21% (inactive)
O=C(N/N=C/c1ccc(O)c(O)c1)c1cccc(S(=O)(=O)N2CCCCC2)c1,72.8 µM (active),–
O=C1C2C3C=CC(CC3)C2C(=O)N1/N=C/c1ccc(O)c(O)c1 (stereo unspecified),64.1 µM (active),–
COc1cc(/C=N/NC(=O)c2nnn(-c3nonc3N)c2C(C)C)ccc1O,40.7 µM (active),–
N#CC1=C(Nc2ccccc2Cl)SC(c2ccccc2O)NC1=O (stereo unspecified),–,6.23% (inactive)
CSc1ccc(CN2CCC(C(=O)NCc3ccc(C)cc3)CC2)cc1,–,21.7% (inactive)
COc1cc2c(CCNC(C)=O)c[nH]c2cc1O,50.7 µM (active),–
Cc1cc(OCCCCCN2CCCC2)ccc1Cl,–,16.7% (inactive)
COc1cc2c(cc1N)-c1ccc(N)cc1C2=O,16.5 µM (active),–
COCCNCc1nc2sc(C)c(-c3ccccc3)c2c(=O)[nH]1,–,12.2% (inactive)

Compound,IC50,inhibition
COc1cc(/C=C2\SC(N)=NC2=O)cc(Cl)c1O,45.7 µM (active),–
Cc1ccsc1/C=N/Nc1nc2ccccc2[nH]1,26 µM (active),–
Cn1c(-c2ccccc2)cnc1NCc1ccc(-c2ccccc2)cc1,–,25.8% (inactive)
Oc1ccc(CCc2ccccn2)cc1,44.9 µM (active),–
Oc1ccc(/C=N/NC(=S)Nc2cccnc2)c(O)c1,37.9 µM (active),–
CN(C)c1ccc(N=Cc2nc(-c3ccccc3)oc2OC(=O)c2ccccc2)cc1,–,12% (inactive)
O=C(CN1CCCCCC1)NN(Cc1ccccc1)c1ccccc1,–,13.4% (inactive)
Cc1cc(C)cc(-n2c3nc4ccccc4nc3c3c(=O)n(Cc4ccco4)cnc32)c1,–,-1.1% (inactive)
Nc1ccc2[nH]c(=S)[nH]c2c1,21 µM (active),–
CCS(=O)(=O)c1cc([N+](=O)[O-])c(Sc2ccccc2N)s1,–,12.6% (inactive)
COc1cc(CNc2ccc3[nH]c(=O)[nH]c3c2)ccc1OCc1c(F)cccc1Cl,–,6.31% (inactive)
COc1ccc(NCc2nnc(SCC(=O)Nc3ccccc3OC)o2)cc1,–,24.1% (inactive)
Oc1ccc(NC(=S)Nc2ccc(O)cc2)cc1,46.5 µM (active),–
COc1cc(/C=N/Nc2nncn2/N=C/c2ccc(O)c(OC)c2)ccc1O,39 µM (active),–
O=C(O)CCCNC(=O)/C=C/c1ccco1,–,-3.21% (inactive)
O=c1[nH]c2ccccc2nc1/C=C/c1ccc(O)cc1,36.9 µM (active),–
CN(C)c1ccc(/C=C2/NC(=O)NC2=O)cc1,52.8 µM (active),–
NS(=O)(=O)c1ccc(Nc2nc(-c3ccc(O)cc3O)cs2)cc1,48.8 µM (active),–
Oc1ccc(/C=N/Nc2nccnc2Cl)cc1,21.1 µM (active),–
Cc1cc(C)c(C)c(S(=O)(=O)Nc2ccc(O)cc2)c1C,48.5 µM (active),–
COc1cc(/C=N/N=C2/NC(=O)C(c3ccccc3)S2)ccc1O (stereo unspecified),41.6 µM (active),–
N#C/C(=C/c1ccc(N2CCCCCC2)o1)c1ccc(Cl)cc1,–,6.82% (inactive)

Compound,IC50,inhibition
CN(CC(=O)NCc1ccncc1)S(=O)(=O)c1ccc(Cl)cc1,–,0.47% (inactive)
COc1cc(-c2cc(-c3ccc(O)cc3)nc(N)c2C#N)ccc1O,51.6 µM (active),–
COc1ccc(NC2CCCN(C(=O)CCc3cccc(F)c3)C2)cc1 (stereo unspecified),72.9 µM (active),–
COc1cc(C(=S)NCc2ccccc2)cc(Br)c1O,–,17.8% (inactive)
CCOC(=O)/C(C#N)=C\c1c(OCC)n(CC)c2ccccc12,–,11.6% (inactive)
CC1CCCN(CCOc2ccc3ccccc3c2Br)C1 (stereo unspecified),–,10.3% (inactive)
CCOC(=O)C1CCN(Cc2cn[nH]c2-c2ccccc2)CC1,–,16.9% (inactive)
CN(C)c1cc2c3ccccc3n(C)c2cc1N,13.4 µM (active),–
COc1cc2c(cc1NC(=S)Nc1cccc3ccccc13)oc1ccccc12,36.9 µM (active),–
CCN(C=NC1=NN(c2cccc(C(F)(F)F)c2)CC1)CC,33 µM (active),–
Cc1ccc(-c2ccc(/C=C3\C(=O)ON=C3c3ccccc3)o2)c([N+](=O)[O-])c1,–,3.06% (inactive)
COc1cc(CC(=O)OCC(=O)Nc2ccc(N(C)C)cc2)cc(OC)c1OC,68 µM (active),–
CCOC(=O)C(NC(=O)N(C)C)(Nc1sc(C)c(CC)c1C#N)C(F)(F)F (stereo unspecified),–,26.6% (inactive)
Cc1c(Cl)cccc1NC(=S)Nc1ccc2[nH]c(=O)[nH]c2c1,–,26.1% (inactive)
C=CCNC(=S)N1CCN(Cc2ccc3c(c2)OCO3)CC1,–,15.3% (inactive)
CCOC(=O)c1[nH]c(=S)n(Cc2ccccc2)c1C(=O)OCC,41.9 µM (active),–
O=C1NC(=S)S/C1=C\c1cc(Cl)cc(Cl)c1O,–,22.8% (inactive)
CN(C)c1ccc(NC(=O)CN2C(=O)c3ccccc3C2=O)cc1,83.9 µM (active),–
